# Screening data deposited in PubChem by several laboratories.
# Mcl1-Bid inh – Mcl-1/Bid binding inhibitors, primary screen, biochemical, TR-FRET, 1536-well. Induced myeloid leukemia cell differentiation protein Mcl-1 (Homo sapiens), Q07820. TR-FRET Mcl-1/Bid-Dy647 peptide binding. inhibition, % at 21.7 µM. 220,000 tested, 0.97% active. AID 1021, 2008;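 active means compounds that cut the binding signal by more than half at the single screening dose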;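 further: His-tagged Mcl-1 with europium anti-His antibody binding Bid BH3 peptide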
# GLD-1 RNA inh – GLD-1/TGE RNA complex disruptors, primary screen, biochemical, fluorescence polarization; purified GLD-1 + fluorescein TGE RNA; 320,000 tested, 0.44% active; AID 2280, 2010; inhibition, % at 5.96 µM; Female germline-specific tumor suppressor gld-1 (Caenorhabditis elegans), Q17339;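 active means percent inhibition above a per-plate cutoff, the plate mean of test compounds plus 3 SD, cut at about 30% in these data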
# Mcl-1 Bim block – inhibitors of Bim peptide binding to Mcl-1, primary screen, biochemical, bead-based flow cytometry, multiplex | inhibition, % at 10 µM | 190,000 tested, 0.1% active | Bim peptide-Mcl-1 binding; in the data active means inhibition above about 40%
# MCL1 BIM primary – inhibitors of MCL1 binding to BIM-BH3, primary screen, biochemical, fluorescence polarization; AID 2057, 2009; GST-MCL1 / FITC-Bim-BH3 fluorescence polarization; Induced myeloid leukemia cell differentiation protein Mcl-1 (Homo sapiens), Q07820; 320,000 tested, 0.68% active; inhibition, % at 10.9 µM;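 active means inhibition above the mean inhibition of all tested compounds plus 3 SD, set per campaign, cut at about 40% in these data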;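 further: higher means more loss of mP so more displacement of Bim peptide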
# BCLXL inh – inhibitors of human Bcl-xL, primary screen, biochemical, fluorescence polarization, HTS. Bcl-2-like protein 1 (Homo sapiens), Q07817. GST-Bcl-xL / FITC-Bim BH3 peptide fluorescence polarization. inhibition, % at 10.9 µM. 320,000 tested, 0.7% active;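 active means inhibition above the mean of all tested compounds plus 3 SD, cutoff set per campaign, cut at about 30% in these data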;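 further: inhibitors lower millipolarization by displacing the labeled peptide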
# Target sequence (Q07817 whole entry, looked up): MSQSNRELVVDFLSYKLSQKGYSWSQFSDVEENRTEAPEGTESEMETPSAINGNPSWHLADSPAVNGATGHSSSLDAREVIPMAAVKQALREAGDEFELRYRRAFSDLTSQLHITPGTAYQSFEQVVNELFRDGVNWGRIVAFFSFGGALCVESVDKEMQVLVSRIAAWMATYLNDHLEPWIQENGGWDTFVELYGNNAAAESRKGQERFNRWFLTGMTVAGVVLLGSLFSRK
# Mcl1-Noxa inh – Mcl-1/Noxa binding inhibitors, primary screen, biochemical, TR-FRET, 1536-well | Induced myeloid leukemia cell differentiation protein Mcl-1 (Homo sapiens), Q07820 | TR-FRET Mcl-1/Noxa peptide binding, 2 h | inhibition, % at 21.7 µM | 220,000 tested, 1.5% active;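 active means compounds that cut the protein-peptide binding signal by more than 50% relative to plate controls in a single-dose test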;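 further: His-tagged Mcl-1 with rhodamine Noxa BH3 peptide and terbium anti-His antibody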
# A number is an active result; i = inactive; nt = not tested or not shown. This is a sample that favours compounds with a hit; in the whole collection about 2.3% have one here.
SMILES,Mcl1-Bid inh,GLD-1 RNA inh,Mcl-1 Bim block,MCL1 BIM primary,BCLXL inh,Mcl1-Noxa inh
O=C(CN1CCC(NC(=O)c2ccccc2Cl)CC1)NCc1ccco1,i,i,i,i,i,i
O=C(COC(=O)C1CC(=O)N(c2ccc3c(c2)OCCO3)C1)NC1CCCc2ccccc21 (stereo unspecified),i,i,i,i,i,i
Cc1ccc(-c2cc(C(=O)Nc3ccc(S(=O)(=O)Nc4ncccn4)cc3)[nH]n2)c(O)c1C,i,i,nt,i,i,56.5
CCCOc1ccc(/C=c2\sc3nc(-c4ccco4)nn3c2=O)cc1OCC,i,i,i,i,i,i
O=C(/C=C/c1ccco1)c1ccc(NC(=O)C23CC4CC(CC(C4)C2)C3)cc1,i,i,i,i,i,60
Cc1cccc(Nc2nnc(SC/C(O)=C(\C#N)c3nc4ccccc4[nH]3)s2)c1,i,i,i,i,i,51.5
CCCC1C2CN(C(C)C)CC=C2C(C#N)=C(N)C1(C#N)C#N (stereo unspecified),i,131.7,i,180.2,161.3,i
C[C@@H]1CCCCCCCCC(=O)OCCN[C@H](C)CCCCCCCCC(=O)OCCN[C@H](C)CCCCCCCCC(=O)OCCN1,nt,i,nt,nt,nt,nt
CC(C)CC(NC(=O)/C(=C/c1ccco1)NC(=O)c1ccc(Br)o1)C(=O)O (stereo unspecified),nt,i,nt,i,i,nt
COC(=O)C1=C(O)/C(=C\c2ccc(CNC(=O)C(=O)Nc3ccc(C)c(C)c3)o2)N=C1C,i,i,i,i,i,55
COc1ccc(OC)c(NC(=O)CCN2CCCC(C)C2)c1 (stereo unspecified),51.5,i,i,i,i,i
O=C(N/N=C/C(Cl)=C/c1ccc([N+](=O)[O-])cc1)C(=O)Nc1ccccc1C(=O)O,i,i,nt,i,i,56
COc1ccc(NC(=O)COc2ncnc3ccccc23)cc1S(=O)(=O)N1CCOCC1,i,i,41,i,i,i
CC(=O)c1ccc(N2CCN(C(=O)c3ccc4c(c3)OCO4)CC2)cc1,nt,i,nt,i,i,nt
Cc1cc(NC(=O)COC(=O)CNS(=O)(=O)c2c(F)cc(F)cc2Br)no1,nt,i,nt,nt,nt,nt
O=C(c1ccc2c(c1)OCO2)[C@@H]1[C@@H]2C(=O)N(C3CCCCC3)C(=O)[C@@H]2C2c3ccccc3C=CN21 (stereo partly specified),i,nt,i,nt,nt,i
O=C(O)COc1ccc(/C=N/NC(=O)c2ccc(-c3csc(Nc4ccc(Cl)cc4)n3)cc2)cc1,95.0,nt,nt,nt,nt,88.4
COc1ccc(CNC(=O)Cc2cccs2)cc1,nt,i,nt,i,i,nt
S=c1[nH]nc(-c2cccc(Cl)c2)n1/N=C/c1ccc(-c2ccccc2Br)o1,i,i,nt,i,i,72.3
C[C@@H]1CC=C[C@H]2[C@H]1C(=O)N(Cc1ccccc1)[C@H]2c1cccc([N+](=O)[O-])c1,i,i,nt,i,i,i
CC1CCN(Cc2c(C(=O)N3CCc4ccccc4C3)nc3ccc(Cl)cn23)CC1,nt,i,nt,i,i,nt
CN(C(=O)CSc1nc2scc(-c3ccccc3)c2c(=O)[nH]1)c1ccccc1,nt,i,nt,nt,nt,nt
COCCOC(=O)C1=C(C)NC(=O)NC1c1c(Cl)nc2c(C)cccn2c1=O (stereo unspecified),i,i,i,i,32,i
Cc1ccc(/C=C/C(=O)Nc2ccc(N(C)C)cc2)o1,i,i,i,i,i,95
COc1ccccc1NS(=O)(=O)c1ccc(C(=O)OCC(=O)NCc2ccco2)cc1,i,i,i,i,i,54.9
SMILES,Mcl1-Bid inh,GLD-1 RNA inh,Mcl-1 Bim block,MCL1 BIM primary,BCLXL inh,Mcl1-Noxa inh
CC(=O)OCCCN1C(=O)c2cccc3cc(Br)cc(c23)C1=O,nt,i,nt,i,i,nt
Cc1ccccc1NC(=O)CCCN1C(=O)C2CC=CCC2C1=O (stereo unspecified),nt,i,nt,i,i,nt
CC(C)(C)OC(=O)N1CCC(NC(=O)c2[nH]cnc2C(=O)Nc2cccc(Cl)c2)CC1,nt,i,nt,i,i,nt
CC(C)CSC1=NSC2=NC(=O)/C(=C\c3coc4ccccc4c3=O)C(=N)N12,i,i,nt,i,79.6,i
CCOc1ccc(NC(=O)c2cc3c(C)nc4ccccc4c3o2)cc1,52,i,i,i,i,i
CCCN(CC(=O)Nc1cc(Cl)ccc1Cl)C(=O)c1ccc2n[nH]nc2c1,nt,i,nt,i,i,nt
O=C(CNS(=O)(=O)c1ccccc1)OCc1cccc([N+](=O)[O-])c1,i,i,i,i,37.6,i
CCOC(=O)C1=C(CSc2nc(CC)c(C)cc2C#N)OC(N)=C(C#N)C1c1ccccc1 (stereo unspecified),i,i,i,i,i,i
